DT40 TDP1 CPT = DT40-hTDP1 cell growth loss with CPT | AID 686979 | chicken DT40 Tdp1-/-;hTDP1 cells + 20 nM CPT, ATP luminescence, 48 h | Potency, µM (doses to about 46.2 µM), most hits filed as inhibitors | 420,000 tested, 12% active; further: nearly all actives have a fitted effect of over 55% in size
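Chicken DT40 Tdp1-/- cells stably complemented with human TDP1 were seeded at 400 cells/well in medium containing 20 nM camptothecin, exposed to pin-transferred compounds, and grown at 37 °C for at least 48 hr. Viability was read as ATP luminescence.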
TGFb inhibitor = blocks TGF-b signaling | AID 588855 | 410,000 tested, 1.2% active | Potency, µM (highest dose often 46.1 µM), usual class: inhibitors | HepG2 CAGA-GFP TGF-b/SMAD3 reporter, GFP fluorescence, 18 h; TGF-beta stimulated, 500 pg/mL final; further: nearly all actives have a fitted effect of over 65% in size
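Cell-based qHTS in HEPG2 carrying a CAGA-GFP Smad reporter; compounds added before 500 pg/mL final TGF-beta, 18 h incubation at 37 degrees C, GFP fluorescence quantified per cell by imaging cytometry.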
TDP1 block = inhibitors of human tyrosyl-DNA phosphodiesterase TDP1 | recombinant TDP1, AlphaScreen DNA substrate cleavage | Potency, µM (doses to about 130 µM), actives largely listed as inhibitors | 350,000 tested, 0.28% active; further: nearly all actives have a fitted effect of over 40% in size
Target sequence (Q9NUW8 whole entry, looked up): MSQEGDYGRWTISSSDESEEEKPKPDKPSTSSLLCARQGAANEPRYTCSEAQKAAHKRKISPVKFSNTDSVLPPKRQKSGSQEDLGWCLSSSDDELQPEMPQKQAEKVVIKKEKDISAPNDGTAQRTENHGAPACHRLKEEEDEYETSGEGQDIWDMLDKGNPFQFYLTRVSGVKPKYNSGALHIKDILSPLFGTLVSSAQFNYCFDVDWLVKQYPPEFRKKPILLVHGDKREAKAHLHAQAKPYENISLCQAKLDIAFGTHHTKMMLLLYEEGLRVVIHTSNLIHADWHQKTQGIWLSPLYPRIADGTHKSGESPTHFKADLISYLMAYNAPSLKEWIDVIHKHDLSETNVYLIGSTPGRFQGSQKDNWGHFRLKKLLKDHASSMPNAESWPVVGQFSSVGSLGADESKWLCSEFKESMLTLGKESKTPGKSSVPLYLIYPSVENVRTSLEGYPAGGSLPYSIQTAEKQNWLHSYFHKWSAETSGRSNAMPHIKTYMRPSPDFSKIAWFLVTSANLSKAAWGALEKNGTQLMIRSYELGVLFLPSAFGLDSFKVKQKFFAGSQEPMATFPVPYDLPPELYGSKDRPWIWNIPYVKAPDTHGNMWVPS
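Signal: AlphaScreen proximity between streptavidin donor and anti-FITC acceptor beads on intact substrate. Reaction: Tdp1 1 nM, substrate 15 nM final, 5 min RT after 15 min compound preincubation.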
DT40 TDP1 no CPT = qHTS for Inhibitors of human tyrosyl-DNA phosphodiesterase 1 (TDP1): qHTS in cells in absence of CPT. DT40 Tdp1-/- hTDP1 cells, no CPT, ATP luminescence, 48 h. Potency, µM (top dose mostly 46.2 µM), most hits filed as inhibitors. 420,000 tested, 15% active; further: nearly all actives have a fitted effect of over 55% in size
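No-CPT arm: Tdp1-/-;hTDP1 DT40 cells (400/well) plus compounds, incubated ≥48 hr at 37 °C. Readout CellTiter-Glo luminescence.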
IL1B secr inh = inhibitors of inflammasome signaling (IL-1 beta secretion) | THP-1 LPS/ATP IL-1B secretion, AlphaLISA, 16 h; hits give low values | 360,000 tested, 4.7% active | activity change, % at 57.5 µM; in the data active means activity change below about -50%; inconclusive means mostly about -30% to -49%
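Secreted IL-1B measured by AlphaLISA bead assay after 16 h compound exposure of THP-1 cells; compounds (final up to 57.5 uM) added 1 h before LPS (250 ng/mL) and ATP (1.25 mM) stimulation; lower signal means less secretion.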
HepG2 tox = counter-screen for TGF-b inhibitors: cytotoxicity in HepG2 cells | AID 588856 | 410,000 tested, 0.76% active | HepG2 CAGA-GFP viability, ATP luminescence, 18 h | Potency, µM (titrated, usually from 46.1 µM), most hits filed as cytotoxic
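CellTiter-Glo luminescence gave cytotoxicity after 18 hours at 37 degrees C. The cells were HepG2 CAGA-GFP in 1% FBS DMEM, stimulated with 500 pg/mL TGF-beta after compound addition. %Activity was normalised to no-cell wells (complete cell-killing) and DMSO (no toxicity), and curves were fitted and classified.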
Each line names hits and unclear results; the compound was inactive in the other large screens. A selection: hits, their analogues and other compounds. The true share with any hit is near 19%. Unless noted, the call rests on the fitted dose curve; in most records, active means well fitted curve in the direction sought with a large enough effect; inconclusive means small, poorly fitted or top-dose-only effect, or another doubt; inactive means no such curve, though single readings can be large; an effect the other way counts as inactive or inconclusive.

Cc1cc(Cl)cc2c1NC(=O)[C@]21[C@@H]2C(=O)N(Cc3ccccc3)C(=O)[C@@H]2[C@@H]2CCCN21	DT40 TDP1 no CPT inconclusive
Cc1ccc([N+](=O)[O-])cc1S(=O)(=O)N(C(=O)c1ccncc1)c1ccc2oc3c(c2c1)CCCC3	TGFb inhibitor inconclusive
Cc1ccc(CN2CCN(Cc3ccc(-n4cccn4)cc3C)CC2CCO)cc1 (stereo not drawn)	DT40 TDP1 CPT inconclusive, DT40 TDP1 no CPT inconclusive (no result: TDP1 block)
COc1ccc(-c2ccc3c(N)c(C(=O)Nc4cc(F)ccc4C)sc3n2)cc1	DT40 TDP1 CPT inconclusive, DT40 TDP1 no CPT 15µM (no result: TDP1 block, IL1B secr inh)
O=C(Cn1nnc2ccccc21)Nc1ccccc1[N+](=O)[O-]	IL1B secr inh -79
Fc1ccc(Cn2c(-c3cccc(Br)c3)nc3ccccc32)cc1	DT40 TDP1 CPT inconclusive, TGFb inhibitor inconclusive, DT40 TDP1 no CPT 18µM (no result: IL1B secr inh)
Cc1cc(C)cc(Cn2cc(CN3CC(N4CCN(Cc5ccccc5F)CC4)CS3(=O)=O)nn2)c1 (stereo not drawn)	DT40 TDP1 CPT inconclusive, DT40 TDP1 no CPT inconclusive (no result: TGFb inhibitor, TDP1 block, HepG2 tox)
C[C@@H](c1ccccc1)N1C[C@@H](COCc2ccccc2)Oc2cc(N3CC[C@H](N(C)C)C3)ccc2S1(=O)=O	none (no result: TGFb inhibitor, TDP1 block, HepG2 tox)
O=Nc1c(-c2ccccc2)cc2ccccn12	DT40 TDP1 CPT inconclusive, TGFb inhibitor inconclusive
O=C(Nc1cccc(F)c1)c1ccc(-c2cccnc2)c2ccoc12	DT40 TDP1 CPT inconclusive, DT40 TDP1 no CPT inconclusive, IL1B secr inh inconclusive (no result: TDP1 block)
Cc1nc(-c2cccnc2)sc1CCNS(=O)(=O)c1ccc(F)cc1	none (no result: DT40 TDP1 CPT, DT40 TDP1 no CPT, IL1B secr inh)
Cc1cccc(C)c1NC(=O)CN1CCC(Cc2ccccc2)CC1	DT40 TDP1 CPT 21µM, DT40 TDP1 no CPT 13µM (no result: TDP1 block)
CCSc1nc(-c2cccc(Cl)c2)nc2c1Cc1c(CO)cnc(C)c1O2	none (no result: IL1B secr inh)
Fc1cccc(Cc2noc(CN3CCN(C4CCc5ccccc5C4)CC3)n2)c1 (stereo not drawn)	DT40 TDP1 CPT inconclusive, DT40 TDP1 no CPT inconclusive
COc1ccc(-c2cc(-c3cc(F)ccc3O)[nH]n2)cc1OC	DT40 TDP1 CPT inconclusive, DT40 TDP1 no CPT inconclusive
CCOCCCNC(=O)N1CCN(S(=O)(=O)c2ccc3c(ccn3C)c2)CC1	none (no result: DT40 TDP1 CPT, DT40 TDP1 no CPT, IL1B secr inh)
O=C(c1cccc(Cl)c1)N1CCC(c2nc3ccccc3[nH]2)CC1	DT40 TDP1 no CPT inconclusive
CCC(=O)[C@@]1(O)C(=O)N2C(=C3C(=O)OCCC31)N(Cc1ccccc1)C(C)=C(C(=O)OC)C2c1ccccc1 (stereo partly drawn)	none (no result: DT40 TDP1 CPT, TGFb inhibitor, DT40 TDP1 no CPT, IL1B secr inh, HepG2 tox)
Cc1nc2c(c(C)nn2C(C)(C)C)c(C)c1CCC(=O)Nc1ccc(F)cc1	DT40 TDP1 CPT inconclusive (no result: IL1B secr inh)
Cc1cc(C)c(S(=O)(=O)Nc2ccc3oc4c(c3c2)CCCC4)cc1C	DT40 TDP1 CPT 16µM, TGFb inhibitor inconclusive, DT40 TDP1 no CPT inconclusive (no result: TDP1 block, IL1B secr inh)
COc1ccc(Nc2nc(-c3ccc4c(c3)NC(=O)CO4)cs2)cc1	DT40 TDP1 CPT inconclusive, DT40 TDP1 no CPT inconclusive
COc1ccc(NC2=CC(c3ccccc3)N(c3ccc(OC)cc3)C2=O)cc1 (stereo not drawn)	DT40 TDP1 CPT inconclusive, DT40 TDP1 no CPT 8.2µM
CC1(C)COC(/C=C/c2ccc([N+](=O)[O-])cc2)=N1	DT40 TDP1 CPT inconclusive, TGFb inhibitor inconclusive, DT40 TDP1 no CPT 16µM, IL1B secr inh -102
CCC(C)/C=C/C1=CC2=C(Cl)C(=O)C3(C)OC(=O)C(C(=O)C(C)C(C)O)C3C2=CO1 (stereo not drawn)	DT40 TDP1 CPT 12µM, TDP1 block inconclusive, DT40 TDP1 no CPT 18µM
CNc1c([N+](=O)[O-])cnn1-c1ccc(Cl)cc1Cl	DT40 TDP1 CPT inconclusive
O=C(NCC(=O)N(c1ccc2c(c1)OCO2)C(C(=O)NC1CCCC1)c1ccncc1)c1ccco1 (stereo not drawn)	DT40 TDP1 CPT 23µM, DT40 TDP1 no CPT 23µM (no result: TDP1 block)
O=C(O)c1ccc(N/N=C/c2c[nH]c3ccccc23)cc1	none (no result: TDP1 block)
